HTT aggregate: inhibitors of mutant huntingtin aggregate formation in PC12 cells. PC12 HttQ103-GFP aggregates, Acumen cytometry, 40 h. Potency, µM (highest dose often 46.1 µM), usual class: inhibitors. actives 1.1% (n = 220,000). AID 1688; further: nearly all actives have a fitted effect of over 60% in size
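Aggregates are detected as GFP objects 1–25 µm with signal 6 STDEV over background in lysates of induced PC12 cells. These carry Huntingtin exon 1 with 103 glutamines fused to GFP under an ecdysone promoter; compounds titrated.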
PKM2 activator: increases activity of human pyruvate kinase M2; P14618; purified PKM2, Kinase-Glo ATP luminescence, activation; response scale: 0% is enzyme alone, no compound; Potency, µM (highest dose often 57.5 µM), actives largely listed as activators; actives 0.34% (n = 260,000); further: nearly all actives have a fitted effect of over 55% in size
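hPK-M2, >95% pure; 0.1 mM ADP / 0.5 mM PEP final; imidazole pH7.2 buffer w/ 7 mM MgCl2, 50 mM KCl; 1 h RT; Kinase-Glo lum. Intermediate enzyme activity for dual inhibitor/activator qHTS.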
aGal spleen mod: inhibits or activates alpha-galactosidase in human spleen homogenate | P06280 | human spleen homogenate, 4MU-alpha-Gal fluorescence, 40 min | Potency, µM (top dose mostly 80 µM), most hits filed as inhibitors | actives 0.008% (n = 240,000) | AID 2107
Target sequence (P06280 32-429 limits assumed): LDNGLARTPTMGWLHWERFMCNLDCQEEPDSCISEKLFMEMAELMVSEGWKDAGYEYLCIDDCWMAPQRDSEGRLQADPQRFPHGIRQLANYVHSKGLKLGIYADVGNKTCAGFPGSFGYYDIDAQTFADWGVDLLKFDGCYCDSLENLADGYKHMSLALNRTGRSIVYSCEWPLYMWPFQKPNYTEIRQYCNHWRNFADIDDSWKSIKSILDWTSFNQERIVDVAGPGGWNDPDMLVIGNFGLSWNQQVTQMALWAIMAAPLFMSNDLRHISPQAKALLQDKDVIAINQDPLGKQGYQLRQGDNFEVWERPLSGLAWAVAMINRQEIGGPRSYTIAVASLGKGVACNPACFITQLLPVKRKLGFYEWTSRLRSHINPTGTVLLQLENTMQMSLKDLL
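Human spleen homogenate (1 ug) was the enzyme source, with 4-methylumbelliferyl-alpha-D-galactopyranoside (1 mM final) in pH 5.0 citrate buffer with 0.01% Tween-20. Compounds were titrated; after 40 min at 37C, NaOH/glycine stop, 4-MU fluorescence read; AC50 from Hill fits.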
HTT ATP protect: Huntington cell model cytoprotection by ATP luminescence; actives 0.14% (n = 230,000); Potency, µM (doses to about 56.4 µM), most hits filed as activators; AID 1471; PC12 HTT-Q103 induced, cytoprotection, ATP luminescence, 40 h; further: nearly all actives have a fitted effect of over 45% in size
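Quantitative HTS on tebufenozide-induced (100 nM) PC12 cells expressing HTTQ103 exon 1–GFP; compounds tested as a concentration series; survival measured via cellular ATP.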
GLA inh pH 4.5: inhibitors of human alpha-galactosidase A at pH 4.5; P06280; purified enzyme, 4-MU-alpha-Gal fluorescence, pH 4.5; activity change, negative = inhibition, % at 105 µM; 230,000 tested, under 10 active
HeLa viability: reduces HeLa cell viability in PKM2 activator counter-screen. shares compounds with PKM2 activator. HeLa viability, CellTiter-Glo ATP luminescence, 24 h. activity change, negative = cytotoxicity, % at 57.5 µM. 230 tested, under 10 active. AID 1898
Hits are given with their value; . = inactive; ? = inconclusive; / = no result given; [ ] = another dose, or the depositor's remark. A selection: hits, their analogues and other compounds. The true share with any hit is near 1.2%. The call rests on the fitted dose curve; in most records, active means well fitted curve in the direction sought with a large enough effect; inconclusive means small, poorly fitted or top-dose-only effect, or another doubt; inactive means no such curve, though single readings can be large; an effect the other way counts as inactive or inconclusive.

SMILES | HTT aggregate | PKM2 activator | aGal spleen mod | HTT ATP protect | GLA inh pH 4.5 | others
O=C1[C@@H]2[C@H]3[C@H](O)[C@H](O)C/C(=N/OCc4ccccc4)[C@H]3CC[C@H]2C(=O)N1c1ccc(F)cc1F | / | / | .[17.5 µM] | ? | /
COc1ccc(C(=O)N2CCC3(CCCN(c4cccc(-c5ccccc5)c4)C3)CC2)cc1 | / | / | . | . | /
CCCC/C=C/C(NC(=O)c1cccs1)c1ccccc1 (configuration not stated) | / | . | . | . | .
COc1ccccc1-c1ccc(SCc2cccc(C)c2)nn1 | 22.4µM | . | . | ? | .
Cc1c(/C=N/NC(=O)C2(O)c3ccccc3-c3ccccc32)cnn1C | . | . | . | / | .
CC(C)Nc1ncnc2ccc(Br)cc12 | 6.3µM | . | . | / | .
Cc1csc(SCC(=O)N2CCN(S(=O)(=O)c3ccccc3)CC2)n1 | . | 32µM | . | .[10 µM] | .
C/C1=C2N=C(/C=C3N=C(/C(C)=C4\[N-]C(C)(C5N=C1C(C)(CCC(=O)NCC(C)OP(=O)([O-])O[C@H]1C(O)C(n6cnc7cc(C)c(C)cc76)O[C@@H]1CO)C5CC(N)=O)C(C)(CC(N)=O)C4CCC(N)=O)C(C)(CC(N)=O)C\3CCC(N)=O)C(C)(C)C/2CCC(N)=O.[CH2-]C1OC(n2cnc3c(N)ncnc32)C(O)C1O.[Co] (some centres not stated) | . | / | . | . | .
CCC/C=C(\CCC)C(NC(=O)C(C)(C)C)c1ccc(C(=O)OC)cc1 (configuration not stated) | / | . | . | . | .
CCc1cc2c(s1)c1cnn(Cc3ccccc3F)c(=O)c1n2C | / | / | / | / | / | HeLa viability=?
C/C(=N\NC(=O)c1ccc(CN2CCc3ccccc3C2)cc1)c1ccccc1O | 10µM | . | . | . | .
CC(=O)Nc1cc2c(s1)c1cnn(Cc3ccccc3F)c(=O)c1n2C | / | / | / | / | / | HeLa viability=.
CSc1cc2c(s1)c1cnn(Cc3ccccc3F)c(=O)c1n2C | / | / | / | / | / | HeLa viability=.
O=S(=O)(c1ccc(F)cc1)N1CCN(S(=O)(=O)c2ccc3c(c2)OCCO3)CC1 | / | / | / | / | / | HeLa viability=.
COc1ccc(CCC(=O)N2CCN(S(=O)(=O)c3ccc4ccccc4c3)CC2)cc1 | ? | 0.79µM | . | . | . | HeLa viability=.
COc1ccc(CCNc2ccc(S(=O)(=O)N3CCCC3)cc2[N+](=O)[O-])cc1 | . | 3.2µM | . | .[10 µM] | . | HeLa viability=.
COc1ccc(C(=O)NCCN2C(=O)S/C(=C\c3cccnc3)C2=O)cc1[N+](=O)[O-] | .[9.22 µM] | 3.5µM | . | .[10 µM] | . | HeLa viability=.
CCOC(=O)c1oc2ccc(S(=O)(=O)n3nc(-c4ccc(OC)cc4)cc3N)cc2c1C | . | . | . | . | .
NS(=O)(=O)c1ccc(NC(=O)CSc2ncnc3ccccc23)cc1 | . | . | . | 8.91µM | .
Cc1nnc2sc(SCC(=O)Nc3nccs3)nn2c1=O | . | 1.4µM | . | .[10 µM] | . | HeLa viability=.
Cc1cc(C(=O)OCC(=O)N2CCOCC2)c2ccccc2n1 | . | 3.5µM | . | .[10 µM] | . | HeLa viability=.
COC(=O)C1=C(C(=O)OC)[C@@H]2N(Cc3ccccc3)c3ccccc3[C@@]23C[C@@H](C(=O)OC)N(S(=O)(=O)c2ccc(C#N)cc2)C3=N1 | / | .[11.5 µM] | .[17.5 µM] | .[10 µM] | .
COC(=O)c1c(NC(=O)c2cccnc2)sc(C)c1C | . | . | . | .[10 µM] | .
N#Cc1ccc(S(=O)(=O)N2CCN(S(=O)(=O)c3ccc4c(c3)OCCO4)CC2)cc1 | / | / | / | / | / | HeLa viability=.
CCCCCCCCCCCCCCCC[n+]1ccc(/C=N/O)cc1 | 8.9µM | . | . | .[10 µM] | .
SMILES | HTT aggregate | PKM2 activator | aGal spleen mod | HTT ATP protect | GLA inh pH 4.5 | others
c1ccc(C(c2ccccc2)N2CCC3(CCNCC3)CC2)cc1 | / | / | . | . | /
C/C=C/OC(=O)NC(c1ccccc1)[C@]1(C(C)=O)CCOC1=O (some centres not stated) | / | / | .[17.5 µM] | ? | /
Cn1c2cc(C=O)sc2c2cnn(Cc3ccccc3F)c(=O)c21 | / | / | / | / | / | HeLa viability=.
O=c1c(-c2ccccc2)nc2cnc(Nc3ccccc3)nc2n1Cc1cccs1 | / | / | . | . | /
CCCN1C(=O)S/C(=C\c2ccc(N3CCOCC3)o2)C1=O | ? | 3.55µM | . | . | .
Cn1c(=O)c(-c2cc(Br)ccc2N)nc2ccccc21 | 13µM | . | . | .[10 µM] | .
c1ccc(-n2ncc3c(NCc4ccco4)ncnc32)cc1 | . | . | . | . | .
CCN(CC)CCC(c1ccc(N(C)C)cc1)c1c(OC)cc(OC)c2c1OC(=O)CC2c1ccc(N(C)C)cc1 (configuration not stated) | / | / | . | / | /
CCC1(c2ccc(O)cc2)NC(=O)N(C)C1=O (configuration not stated) | / | / | . | / | /
Cc1cccc(N2C(=O)CC(SC(=Nc3ccccc3)Nc3ccccc3)C2=O)c1 (configuration not stated) | 3.2µM | . | . | / | .
O=C(CCl)Nc1ccc(-c2ccccc2)cc1 | 18µM | . | . | . | .
Cc1nc2ccc(S(=O)(=O)N3CCN(S(=O)(=O)c4c(F)cccc4F)CC3)cc2s1 | / | / | / | / | / | HeLa viability=.
O=C1CC(c2ccc(OCCCCCOc3ccc(C4CC(=O)NC4=O)cc3)cc2)C(=O)N1 (configuration not stated) | .[9.22 µM] | 14.1µM | . | .[10 µM] | /
CC(=O)N1N=C(c2ccncc2)CC1c1ccccc1O (configuration not stated) | .[9.22 µM] | 4.5µM | . | .[10 µM] | . | HeLa viability=.
NC(=S)c1ccc[n+]([C@@H]2O[C@@H](COP(=O)([O-])OP(=O)(O)OC[C@@H]3O[C@@H](n4cnc5c(N)ncnc54)[C@@H](OP(=O)(O)O)[C@H]3O)[C@@H](O)[C@H]2O)c1 | / | / | / | .[1.9 µM] | /
Cn1ccs/c1=N\S(=O)(=O)c1ccc(F)cc1 | . | . | . | . | .
NCC(=O)N[C@@H](CCCN=C(N)N)C(=O)NCC(=O)N[C@@H](CCC(=O)O)C(=O)N[C@@H](CO)C(=O)O | / | / | . | / | /
CC(NC(=O)c1ccc(Cl)c(Cl)c1)c1ccc(-c2ccccc2)cc1 (configuration not stated) | .[9.22 µM] | . | . | .[10 µM] | .
O=S(=O)(c1ccc2ccccc2c1)N1CCN(S(=O)(=O)c2c(F)cccc2F)CC1 | / | / | / | / | / | HeLa viability=?
COc1cccc(-c2noc(N)c2C#N)c1 | 11.2µM | . | . | . | .
Cn1ccc2cc(S(=O)(=O)N3CCN(S(=O)(=O)c4c(F)cccc4F)CC3)ccc21 | / | / | / | / | / | HeLa viability=.
COc1ccc(CCNC(=O)c2cc(-c3cccs3)on2)cc1OC | . | . | . | 3.5µM | .
CC1CCN(C(=O)c2ccc(NS(=O)(=O)c3cccc4cccnc34)cc2)CC1 | .[9.22 µM] | 2.8µM | . | .[10 µM] | . | HeLa viability=.
CCCc1cc(F)c(S(=O)(=O)N2CCN(S(=O)(=O)c3ccc4c(c3)OCCO4)CC2)cc1F | / | / | / | / | / | HeLa viability=.
CC(NC(=O)OCc1ccccc1)C(=O)Oc1cc2oc(=O)cc(-c3ccccc3)c2cc1Cl (configuration not stated) | 8.9µM | . | . | .[10 µM] | .

Source: PubChem
